Results on 26 molecules are retold here after PubChem BioAssay (NCATS).

The target in experiment [1] is Alpha-galactosidase A (Homo sapiens) (UniProt P06280). Nature of the experiment: Counterscreen for Glucocerebrosidase Inhibitors: qHTS Assay for Human alpha-Galactosidase at pH 4.5 (AID 992). Further: 0% is about no effect. The method in brief:
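Fluorogenic 4-MU alpha-D-galactoside (80 uM) hydrolysis, 2 nM enzyme, pH 4.5 citrate buffer + 0.005% Tween-20; 20 min RT; NaOH/glycine pH 10 stop; Ex365/Em440. Compounds titrated 0.7 nM–77 uM; Hill-equation AC50.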
For orientation: The purpose of a counterscreen is to sort out artefacts and off-target activity.

Experiment [2] concerns the target alpha-glucosidase (Oryza sativa, rice) (UniProt Q653V4). Briefly: Counterscreen for Glucocerebrosidase Inhibitors: qHTS Assay for Rice alpha-Glucosidase at pH 5.0 (AID 997).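 Further: 0% = full activity with enzyme and -100% = basal without enzyme.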 In outline:
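Endpoint fluorogenic assay at pH 5.0: compounds (0.7 nM to 77 uM) titrated against 4 nM rice enzyme and 400 uM 4-MU-alpha-glucoside for 20 min at room temperature; NaOH/glycine stop, read ex 365/em 440 nm, Hill-fitted AC50.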

Experiment [3] is described as follows: qHTS Assay for Lipid Storage Modulators (AID 1519; calls by dose curve; further: potency means the concentration at half of the fitted maximal effect; on activity change, negative = inhibition: on the % scale 0 is the no-effect control and ±100 the full control effect). Conditions: Drosophila S3 cells, BODIPY lipid droplet/cell ratio, laser cytometry, cells loaded with oleic acid. In outline:
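Cells seeded at 5,000 per well were treated with compounds over a concentration series and loaded with oleic acid (400 uM, as added). Lipid droplet fluorescence (488 nm excitation, 500-530 nm channel) was read by laser-scanning cytometry and normalized to 20 uM Triacsin C.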
(In general: In qHTS, concentration-response curves come from the screen itself.)

The target of experiment [4] is DNA repair nuclease/redox regulator APEX1 (Homo sapiens) (UniProt P27695). Nature of the experiment: qHTS Validation Assay for Inhibitors of the Human Apurinic/apyrimidinic Endonuclease 1 (APE1) (AID 1705;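 further: TAMRA fluorescence gain over two minutes as APE1 cuts a quenched THF abasic duplex; on the % scale 0 is the no-effect control and ±100 the full control effect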). In outline:
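Substrate: 50 nM final fluorophore/quencher THF-abasic duplex. Enzyme preincubated with compounds 15 min, RT. Progress derived from fluorescence difference, third minus first kinetic read.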

In experiment [5] the target is Endonuclease 4 (Escherichia coli (strain K12)) (UniProt P0A6C1). Nature of the experiment: Counterscreen for APE1 Inhibitors: qHTS Validation Assay for Inhibitors of Endonuclease IV (AID 1708). Further: on the % scale 0 is the no-effect control and ±100 the full control effect. The method in brief: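 The reaction buffer contained 50 mM Tris-HCl pH 7.5, 50 mM NaCl, 2 mM MgCl2, 1 mM DTT and 0.01% Tween-20. Incision of a 50 nM fluorophore/quencher THF substrate by 2 nM enzyme was measured kinetically.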

In experiment [6] the target is Alpha-galactosidase (Coffea arabica) (UniProt Q42656). Nature of the experiment: Counterscreen for Glucocerebrosidase Inhibitors: qHTS Assay for Coffee Bean alpha-Galactosidase at pH 5.9 (AID 998).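 Further: plate controls were uninhibited enzyme for no effect and no-enzyme basal signal for full effect.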 The method in brief: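 Fluorogenic 4-MU substrate hydrolysis, 80 uM substrate and 2 nM coffee bean alpha-galactosidase, pH 5.9 citrate buffer, 20 min at room temperature, then NaOH/glycine stop. Titration 0.7 nM–77 uM, normalized to no-enzyme and enzyme controls, AC50 via Hill equation.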

A short description of experiment [7]: Validation of Assay for Modulators of Lamin A Splicing (AID 1459; active means well fitted curve in the direction sought with a large enough effect in the signal ratio; the % refers to the signal ratio;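 further: cells exposed to compound for two days before reading; 0% is about no effect; ratio rise marks activators and ratio drop marks inhibitors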). In outline:
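Dual-reporter HeLa S3 line (lamin A-EGFP minigene, DsRed2) treated with compounds 48 hrs, 0.5% DMSO final. Endpoint: EGFP/DsRed2 total intensity ratio from laser-scanning microplate cytometry.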

Experiment [8] in a line: Cell Viability - LYMP2-026 (AID 989).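 Further: cells exposed to compound for 24 h at 37 °C; on the % scale 0 is the no-effect control and ±100 the full control effect; nearly all actives have a fitted effect of over 50% in size.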 In outline:
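Acute toxicity screen in complete culture medium, with 24 hr compound exposure at 37 C. Viability read as cellular ATP via luciferase reaction, with tetraoctylammonium bromide (6.4pM to 92 uM) as positive control.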

Experiment [9] is described as follows: Cell Viability - LYMP1-002 - Assay at 24 hr (AID 993). Further: potency means the concentration at half of the fitted maximal effect. The method in brief:
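Viability was judged from intracellular ATP using a luciferase read-out, following a 24-hour compound incubation at 37 C of lymphoblastoid cells seeded at 2500 per well. Concentration-response data were fitted to the Hill equation for AC50.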

Experiment [10] in a line: Cell Viability - LYMP1-002 - Assay at 40 hr (AID 994).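 Further: 0% = DMSO only and full inhibition = 92 µM tetraoctylammonium bromide; nearly all actives have a fitted effect of over 60% in size.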 The method in brief:
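Concentration-dependent ATP loss after 40 hr treatment at 37 C defined toxicity; AC50 values were obtained by fitting the standard Hill equation.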

Setting [11] is: measured here: cell count channel max response.
Setting [12] is: measured here: lipid channel max response.

Molecules are shown by their SMILES. Several values for one entry are separate records, joined by “and”; a condition that tells them apart may be missing. Equal entries are not always repeated. Records with an inconclusive call do not appear. A structure can be active in one record and inactive in another. Activity calls are given as the source filed them. Unless noted, the call rests on the fitted dose curve; in most records, active means well fitted curve in the direction sought with a large enough effect; inconclusive means small, poorly fitted or top-dose-only effect, or another doubt; inactive means no such curve, though single readings can be large; an effect the other way counts as inactive or inconclusive.

Alpha-galactosidase (Coffea arabica), sequence (Q42656 whole entry, looked up): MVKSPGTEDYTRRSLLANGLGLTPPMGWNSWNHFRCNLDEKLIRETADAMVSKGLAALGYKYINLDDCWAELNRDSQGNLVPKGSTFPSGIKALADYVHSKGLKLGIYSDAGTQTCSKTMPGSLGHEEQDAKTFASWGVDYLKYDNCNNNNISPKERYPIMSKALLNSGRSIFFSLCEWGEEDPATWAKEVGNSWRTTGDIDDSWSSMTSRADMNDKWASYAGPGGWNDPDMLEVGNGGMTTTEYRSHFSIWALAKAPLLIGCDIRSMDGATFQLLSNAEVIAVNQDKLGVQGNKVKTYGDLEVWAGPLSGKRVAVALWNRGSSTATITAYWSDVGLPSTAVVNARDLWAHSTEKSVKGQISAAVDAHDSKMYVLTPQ
Alpha-galactosidase A (Homo sapiens), sequence (P06280 whole entry, looked up): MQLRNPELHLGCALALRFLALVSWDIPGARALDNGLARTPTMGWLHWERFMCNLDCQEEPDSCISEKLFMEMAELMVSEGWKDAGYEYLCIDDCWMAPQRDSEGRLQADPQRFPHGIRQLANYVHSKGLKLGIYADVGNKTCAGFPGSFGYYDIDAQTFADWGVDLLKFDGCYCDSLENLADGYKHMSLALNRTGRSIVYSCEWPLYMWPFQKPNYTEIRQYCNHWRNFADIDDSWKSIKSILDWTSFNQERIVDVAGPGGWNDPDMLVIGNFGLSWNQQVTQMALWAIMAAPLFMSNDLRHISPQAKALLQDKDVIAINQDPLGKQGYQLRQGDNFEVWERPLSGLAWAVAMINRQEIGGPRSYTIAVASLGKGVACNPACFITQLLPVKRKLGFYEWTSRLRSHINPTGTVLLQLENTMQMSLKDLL
DNA repair nuclease/redox regulator APEX1 (Homo sapiens), sequence (P27695 whole entry, looked up): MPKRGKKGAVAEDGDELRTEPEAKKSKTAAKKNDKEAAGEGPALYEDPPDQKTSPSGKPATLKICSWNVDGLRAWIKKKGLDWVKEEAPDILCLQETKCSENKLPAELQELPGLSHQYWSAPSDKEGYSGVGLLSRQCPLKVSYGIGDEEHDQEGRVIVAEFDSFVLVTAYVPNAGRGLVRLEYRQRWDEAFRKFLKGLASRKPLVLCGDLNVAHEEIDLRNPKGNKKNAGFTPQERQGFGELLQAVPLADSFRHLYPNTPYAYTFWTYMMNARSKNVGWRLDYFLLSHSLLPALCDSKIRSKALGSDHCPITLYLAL

As to `NCC1(CC(=O)O)CCCCC1`, the call in experiment [1], in experiment [2], in experiment [4] and in experiment [5] was inactive. For the same molecule, the results for the activity change, negative = inhibition in experiment [3] (at 25.7 µM (top of the series)) and in [3] (at 57.5 µM (top of the series)) were -2.01% (inactive) and 1.35% (inactive), respectively. In addition, the max response was -7.98% and 4.74% in experiment [3] (setting [11]); -6.8% and 4.42% in [3] (setting [12]).
As to `Cc1cccc(C)c1NC1=NCCCS1`, the molecule was classed as inactive in [1], in experiment [2], in experiment [6], in experiment [7], in experiment [4] and in [5].
`NCC(O)c1ccc(O)cc1` (configuration not stated): the molecule was called inactive in experiment [8] and in experiment [5]. The Potency entry in experiment [9] and in [10] was “inactive” throughout. In addition, the activity change, negative = inhibition in experiment [3] (at 57.5 µM (top of the series)) was 5.18% (inactive). The max response was determined as 15.4% in experiment [3] (setting [11]) and 23.7% in experiment [3] (setting [12]).
In the case of `Clc1cccc(N2CCNCC2)c1`, the molecule was classed as inactive in experiment [1], in experiment [2], in experiment [4] and in experiment [5].
Take `CN1CCN(C2=Nc3cc(Cl)ccc3Nc3ccccc32)CC1`: in experiment [6], the molecule was called inactive. For the same molecule, the activity change, negative = inhibition in [3] (at 25.7 µM (top of the series)) is 0.266% (inactive). Moreover, the max response in experiment [3] (setting [11]) was -21%; in [3] (setting [12]), -18.6%.
In the case of `CCn1cc(C(=O)O)c(=O)c2ccc(C)nc21`, the molecule was classed as inactive in experiment [1], in experiment [2], in [6], in experiment [7], in experiment [4] and in [5]. In experiment [3] (at 25.7 µM (top of the series)), the activity change, negative = inhibition is 1.82% (inactive). Moreover, the max response in [3] (setting [11]) came out at 0.0975%; in [3] (setting [12]) it was 0.934%.
Take `CN(C)C(=O)C(CCN1CCC(O)(c2ccc(Cl)cc2)CC1)(c1ccccc1)c1ccccc1`: the call in experiment [6] was inactive. Also, the activity change, negative = inhibition in experiment [3] (at 57.5 µM (top of the series)) is -2.05% (inactive). In addition, the max response was -1% in [3] (setting [11]) and -2.23% in [3] (setting [12]).
Take `Cc1cc2c(C(C)C)c(O)c(O)c(C=O)c2c(O)c1-c1c(C)cc2c(C(C)C)c(O)c(O)c(C=O)c2c1O`: in experiment [3] (at 57.5 µM (top of the series)), the activity change, negative = inhibition was -15.2% (inactive). In addition, the max response is -14.5% in experiment [3] (setting [11]) and -19.7% in experiment [3] (setting [12]).
With `CC[N+](CC)(CC)CC`, in [4], the call was inactive.
Consider `NN=C(N)N`, for which the molecule was called inactive in experiment [1], in experiment [2], in experiment [6], in experiment [4] and in experiment [5]. Besides, the activity change, negative = inhibition in [3] (at 57.5 µM (top of the series)) is 1.91% (inactive) and 1.41% (inactive). Further, the max response in experiment [3] (setting [11]) is 12.1% and -0.681%; in experiment [3] (setting [12]), 15.5% and -2.91%.
On to `O=P1(NCCCl)OCCCN1CCCl` (configuration not stated), for which the activity change, negative = inhibition in [3] (at 25.7 µM (top of the series)) was -0.105% (inactive). For the same molecule, the max response in experiment [3] (setting [11]) is -5.65%; in experiment [3] (setting [12]) it was -6.2%.
In the case of `CC(=O)[C@H]1CC[C@H]2[C@@H]3CC[C@H]4C[C@H](O)CC[C@]4(C)[C@H]3C(=O)C[C@]12C`, the molecule was classed as inactive in [1], in experiment [2], in [7] and in [4]. Also, the activity change, negative = inhibition in experiment [3] (at 57.5 µM (top of the series)) is -2.01% (inactive). In addition, the max response in experiment [3] (setting [11]) was determined as 15.7%; in experiment [3] (setting [12]), 15.5%.
Take `CNCCC(Oc1ccc(C(F)(F)F)cc1)c1ccccc1` (configuration not stated): the activity change, negative = inhibition in [3] (at 57.5 µM (top of the series)) was 1.75% (inactive). Also, the max response is -0.474% in experiment [3] (setting [11]) and 3.92% in experiment [3] (setting [12]). In addition, the outcome in experiment [4] was inactive.
Turning to `CN(C)CCN(C)CCc1ccc(Cl)c(Cl)c1`, the activity change, negative = inhibition in [3] (at 57.5 µM (top of the series)) is -1.09% (inactive). The max response in experiment [3] (setting [11]) is 4.07%; in experiment [3] (setting [12]), 4.59%.
With `CC(CCc1ccccc1)NC(C)C(O)c1ccc(O)cc1` (configuration not stated), in [4], the molecule was called inactive.
For `CC(C)C(=O)Nc1ccc([N+](=O)[O-])c(C(F)(F)F)c1`, the activity change, negative = inhibition in [3] (at 25.7 µM (top of the series)) was -0.701% (inactive); in experiment [3] (at 57.5 µM (top of the series)), 9.96% (inactive). Further, the max response is -6.26% and 5.61% in [3] (setting [11]); -1.94% and 19.5% in experiment [3] (setting [12]).
As to `CCC(COC(=O)c1cc(OC)c(OC)c(OC)c1)(c1ccccc1)N(C)C` (configuration not stated), in [3] (at 57.5 µM (top of the series)), the activity change, negative = inhibition was 6.16% (inactive). The max response in [3] (setting [11]) was -7.6%; in experiment [3] (setting [12]), -1.9%.
The like results for `CC(C)=CCOc1c2occc2cc2ccc(=O)oc12` were, in that order, 17.7% (inactive), 5.47% and 25.6%.
With `CNCC(O)c1ccc(O)cc1` (configuration not stated), the molecule was classed as inactive in [8], in experiment [1], in experiment [2], in experiment [4] and in experiment [5]. In addition, the Potency result in experiment [9] and in [10] was “inactive” throughout.
`Nc1ccncc1`: the outcome in [1], in experiment [2], in experiment [4] and in [5] was inactive. For the same molecule, the activity change, negative = inhibition in experiment [3] (at 57.5 µM (top of the series)) was -5.36% (inactive) and 3.03% (inactive). Moreover, the max response in [3] (setting [11]) was -7.26% and -3.5%; in [3] (setting [12]), -10.8% and 8.53%.
With `CCCC(C)(COC(N)=O)COC(=O)NC(C)C` (configuration not stated), the call in [8], in [1], in [2], in experiment [6], in [4] and in [5] was inactive. Besides, the Potency result in [9] and in experiment [10] was “inactive” throughout. In addition, in experiment [3] (at 57.5 µM (top of the series)), the activity change, negative = inhibition is 3.44% (inactive) and -3.03% (inactive). Further, the max response in experiment [3] (setting [11]) is 20.3% and 29.2%; in experiment [3] (setting [12]), 29.5% and 22.2%.
Turning to `COC[C@H]1OC(=O)c2coc3c2[C@@]1(C)C1=C(C3=O)C2CCC(=O)[C@@]2(C)C[C@H]1OC(C)=O` (some centres not stated), the molecule was classed as inactive in experiment [4].
For `O=C1NCN(c2ccccc2)C12CCN(CC1COc3ccccc3O1)CC2` (configuration not stated), the outcome in experiment [7] and in [4] was inactive. The activity change, negative = inhibition in experiment [3] (at 57.5 µM (top of the series)) is 1.66% (inactive). Further, the max response in [3] (setting [11]) was 10.9%; in experiment [3] (setting [12]), 12.8%.
For `Oc1cccc2cccnc12`, the Potency in [9] is 25.1 µM (active). Moreover, in experiment [3] (at 57.5 µM (top of the series)), the activity change, negative = inhibition was 3.44% (inactive). The max response in experiment [3] (setting [11]) was -2.95%; in experiment [3] (setting [12]), 3.47%.
With `O=c1c(O)c(-c2ccc(O)c(O)c2)oc2cc(O)cc(O)c12`, the molecule was called inactive in [6]. Besides, in [3] (at 57.5 µM (top of the series)), the activity change, negative = inhibition is 8.54% (inactive). Besides, the Potency in [3] is 39.8 µM (active). For the same molecule, the max response in [3] (setting [11]) was -77.5% and 18.5%; in experiment [3] (setting [12]) it was -93.3% and 29.8%.
Consider `c1ccc2c(c1)OCC(C1=NCCN1)O2` (configuration not stated), for which the activity change, negative = inhibition in experiment [3] (at 57.5 µM (top of the series)) is 0.671% (inactive). The max response in [3] (setting [11]) was determined as 8.3%; in experiment [3] (setting [12]), 9.22%. Moreover, the outcome in experiment [4] and in experiment [5] was inactive.
